Compound activity as filed in PubChem BioAssay.
MITF primary = MITF inhibitors, primary screen, biochemical, AlphaScreen, human; AlphaScreen MITF homodimerization, bead proximity signal; inhibition, % at 2.6 µM; actives 0.91% (n = 650,000); AID 1259374, 2018; in the data active = inhibition above about 50%
Target sequence (O75030 whole entry, looked up): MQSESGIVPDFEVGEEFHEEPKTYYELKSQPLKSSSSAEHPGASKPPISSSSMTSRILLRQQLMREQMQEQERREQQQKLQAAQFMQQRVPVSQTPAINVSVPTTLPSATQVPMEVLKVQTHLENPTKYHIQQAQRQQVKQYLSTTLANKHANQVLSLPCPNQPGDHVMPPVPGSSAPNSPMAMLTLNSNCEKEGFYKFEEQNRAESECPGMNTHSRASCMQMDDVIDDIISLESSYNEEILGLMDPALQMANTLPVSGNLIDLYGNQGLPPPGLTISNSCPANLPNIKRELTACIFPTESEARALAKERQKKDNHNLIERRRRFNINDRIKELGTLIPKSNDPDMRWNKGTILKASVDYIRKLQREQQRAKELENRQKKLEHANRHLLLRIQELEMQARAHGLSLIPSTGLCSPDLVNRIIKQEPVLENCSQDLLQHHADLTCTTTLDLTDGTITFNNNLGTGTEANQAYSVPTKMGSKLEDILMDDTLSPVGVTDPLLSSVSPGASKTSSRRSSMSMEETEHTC
TEAD-YAP block = TEAD-YAP interaction inhibition, primary screen, TEAD-YAP interaction inhibitor project, luminescence, HEK-TIYL cells. TEAD-Gal4/YAP UAS-luciferase luminescence. inhibition, % at 9.12 µM. actives 1.4% (n = 640,000). AID 1259422, 2018; in the data active = inhibition above about 32%
GPR151 ag = activators of human GPR151, primary screen, cell-based, PathHunter beta-arrestin, luminescence. G-protein coupled receptor 151 (Homo sapiens), Q8TDV0. PathHunter beta-arrestin GPR151 cells. activation, % at 11.2 µM. actives 1% (n = 650,000). AID 1508602, 2020; in the data active = activation above about 4.9%
FBW7 activator = FBW7 E3 ligase activators, primary screen, biochemical, AlphaScreen, human; F-box/WD repeat-containing protein 7 (Homo sapiens), Q969H0; AlphaScreen FBW7–phospho-cyclin E peptide binding, activator screen; normalized activity (activation), % at 26.1 µM; actives 0.13% (n = 650,000); in the data active = normalized activity above about 1.9%;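 note: purified mutant Fbw7 with reduced substrate affinity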
Large screens that a line does not name were inactive. Shown are actives, neighbours in structure and some others; about 3.5% of the full set was active somewhere.

O=C1N=C(N2CCOCC2)S/C1=C\c1ccc(F)cc1	none
O=C(Cc1ccc2c(c1)OCO2)Nc1cc(Nc2ccccc2-c2nn[nH]n2)c(Cl)cn1	none
CC(C)(C)c1ccc(-c2ncc3ccccn23)cc1	TEAD-YAP block 72
CNC(=O)C(Sc1nnc(Nc2ccccc2C)s1)C(C)=O (centres undefined)	none
c1ccc(-n2cnc3c(Nc4ccc(N5CCOCC5)cc4)nc(Nc4cccnc4)nc32)cc1	TEAD-YAP block 41
COc1cc(C(=O)N/N=C/c2ccc(Br)s2)cc(OC)c1OC	TEAD-YAP block 59.1
Cn1c(/C=C/c2ccccc2)nc2ccccc21	TEAD-YAP block 93.2
O=C(NCCOc1ccccc1)c1cccc(Nc2cnccn2)c1	none
O=C(CO)N/N=C/c1c(O)ccc2ccccc12	none
Nn1c(SCc2cc(=O)oc3cc(O)c(O)cc23)nnc1-c1ccncc1	MITF primary 85
Cc1ncn(-c2ccc(Nc3ncc4cccc(-c5ccn(C)n5)c4n3)cc2)n1	TEAD-YAP block 62.1
CC1=CC2=NC(=O)/C(=C\c3cc(C)n(-c4cccc(Cl)c4)c3C)C(=N)N2O1	none
COc1ccc(CCNc2nc(Nc3ccccc3)nc3nc[nH]c23)cc1	none
Nc1ccc(C(=O)OCc2nc3cc4ccccc4cc3[nH]2)cc1	TEAD-YAP block 48.2
CCOc1ccc(-c2cc(C(=O)N/N=C(\C)c3cccs3)[nH]n2)cc1	TEAD-YAP block 60
CCCNS(=O)(=O)c1ccc(CN2C(=O)c3cccnc3C2=O)cc1	none
COc1ccc(-c2nc(N)c3ncn(-c4ccsc4)c3n2)cn1	TEAD-YAP block 62
O=C1C(=O)c2ncccc2-c2cccnc21	MITF primary 57.2, TEAD-YAP block 74.5
Cc1ccc2cc3c(nc2c1)-c1ccccc1C3	TEAD-YAP block 60
CCOC(=O)c1cccc(Nc2nc(-c3ccccc3Cl)nc3ccccc23)c1	none
CCc1[nH]nc2c1C(C1CCCCC1)c1c(N)noc1-2 (centres undefined)	none
c1cnc2ccc(Nc3nc(Nc4ccc(N5CCOCC5)cc4)c4[nH]cnc4n3)cc2c1	TEAD-YAP block 79.7
O=C(c1ccc(-c2nnc(-c3ccccc3)o2)cc1)N1CCOCC1	TEAD-YAP block 42.9
COc1ccc(CN2CCN(Cc3ccc(Br)cc3)CC2)c(OC)c1	none
CC1=NOC(=O)/C1=C/c1ccc(O)cc1O	MITF primary 53
Cc1[nH]c2ccccc2c1C(c1cccc([N+](=O)[O-])c1)c1c(C)[nH]c2ccccc12	none
CC1CCN(C(=O)NC(C(F)(F)F)C(F)(F)F)CC1	none
CCCN1CCN(CCNC(=O)Nc2ccccc2OC)CC1	none
Cc1cc(C)n(-c2ncc(-c3ccc([N+](=O)[O-])cc3)cn2)n1	TEAD-YAP block 59
Cc1cccn2c(CN3CCOCC3)c(C(=O)N3CCCCC3)nc12	none
O=[N+]([O-])c1ccccc1C1CC(c2ccccc2)=NN1 (centres undefined)	TEAD-YAP block 40
O=C1c2cccc3cccc(c23)C(=O)N1CCNCCO	TEAD-YAP block 64
CCC(C)(C)n1nnnc1C(c1ccc(O)cc1)N1CCc2ccccc2C1 (centres undefined)	TEAD-YAP block 77
Cc1cc(C)c(NC(=O)c2cc([N+](=O)[O-])ccc2N2CCOCC2)c(C)c1	none
Cc1ccn2c(-c3csc(Nc4ccc(N(C)C)cc4)n3)c(C)nc2c1	TEAD-YAP block 54.0
C=CCOc1ccc(C(=O)Nc2ccccn2)cc1	TEAD-YAP block 51.6
Cc1ccc(S(=O)(=O)N2CCN(c3ccc([N+](=O)[O-])c(NCCOc4ccccc4C)c3)CC2)cc1	none
COc1cccc(CN(CCN(C)C)C(=O)Nc2ccc(-c3cn[nH]c3)cc2)c1	none
Cc1cc(Cl)n(-c2ccc([N+](=O)[O-])cc2)n1	none
